Among the data in ChEMBL document CHEMBL3988442, “University of Dundee, Small-Polar-MMV Screening Library” (2021) are Percent Effect values, retold here.

Structures are written as SMILES.

For this experiment, the target named is AMP-activated protein kinase, AMPK (Homo sapiens) (UniProt P54646+O43741+P54619+Q9UGJ0+Q9Y478+Q13131+Q9UGI9). The experiment in a line: AMP-dependent Kinase enzyme assay. An in vitro enzyme assay that detects ADP turnover that is directly proportional to AMPK activity. This uses naive AMPK that is activated during the assay with MK-8722. Also on record: scale not given: direction of the effect not stated beside the values. It is filed as functional. The settings on record: 30 µM.
Take `Cc1nc(CN2CCN(S(=O)(=O)N3CCCCC3)CC2)oc1C`: the Percent Effect is -4.45%.

With `O=C(NCc1cccnc1-n1cncn1)c1cc(Cl)ccn1`, the Percent Effect is -11.1%.

On to `COC(=O)c1ccc(N(C(=O)c2cscn2)C(C)C)c(C)c1`, for which the Percent Effect is -0.314%.

As for `Cc1cccc(C)c1Oc1ncccc1CNC(=O)C1COC(=O)N1` (stereo not given), the Percent Effect was -10.7%.

With `O=C(CCn1cncn1)N1CCCC(CO)(CCCc2ccccc2)C1` (stereo not given), the Percent Effect is 0.934%.

`Cc1cnn(C2CCCN(C(=O)c3cc(-c4ccccc4C)n[nH]3)C2)c1` (stereo not given): the Percent Effect was found to be 1.68%.

On to `c1cnc(N2CCC(OCC3CCCCO3)CC2)nc1` (stereo not given), for which the Percent Effect was 2.8%.

Turning to `CN(C)CC1(O)CCCN(C(=O)Cn2ccc3ccccc32)CC1` (stereo not given), the Percent Effect is -8.54%.

For the molecule `Cc1nn(C)c2nc(NC3CCNCC3)sc12`, the Percent Effect was 0.889%.

Regarding `CC(=O)Nc1ccc(Oc2cc(C)nc(C3CCNCC3)c2)cc1`, the Percent Effect was found to be 0.11%.

On to `O=C(NCCc1cc(N2CCOCC2)nc(NC2CC2)n1)C1CC1`, for which the Percent Effect came to 23.1%.

Regarding `COC(=O)CC1CCCCN1CC(=O)Nc1ccc(F)cc1Cl` (stereo not given), the Percent Effect was found to be 8.66%.

Turning to `CCCS(=O)(=O)CC(=O)Nc1ccsc1`, the Percent Effect is -1.52%.

Regarding `Cc1cc(C)c(C(=O)N(C)CCN(C)C(=O)OC(C)(C)C)[nH]1`, the Percent Effect was -0.277%.

With `O=C(NCCc1cc(N2CCOCC2)nc(N2CCCC2)n1)C1CC1`, the Percent Effect turned out to be 13.9%.

In the case of `O=C(CCNCc1cccc2c1OCCCO2)NC1CCCC1`, the Percent Effect is -8.82%.

Regarding `CC1(C)OC(=O)N(CC(=O)N2CCC(c3ccccc3Cl)C2)C1=O` (stereo not given), the Percent Effect worked out at 8.7%.

For the molecule `COc1ccc(C2CCN(CCCC#N)CC2)cc1`, the Percent Effect was found to be 3.86%.

Take `Cc1cc(N2CCC3(CCCN(CCO)C3=O)C2)nc2cc(Cl)ccc12` (stereo not given): the Percent Effect amounted to 10%.

Consider `CCC(C)c1csc(NC(=O)Cc2csc(-c3nnc[nH]3)n2)n1` (stereo not given), for which the Percent Effect was 10.5%.

Turning to `CN(C)c1nc2sc(C(=O)N3CCN(C(=O)OC(C)(C)C)CC3)cc2s1`, the Percent Effect was 63.5%.

In the case of `O=C(NC1CCN(C2CC2)CC1)c1cn(-c2ccc(Cl)cc2)nn1`, the Percent Effect was 0.108%.

Take `CN1C[C@H](c2ccccc2)[C@H]2CN(C(=O)Cc3ccc(O)cc3)CC[C@H]21`: the Percent Effect worked out at 4.46%.

As for `COc1cc(Cl)cc(CN2CCCC(N3CCCC3)C2)c1OC` (stereo not given), the Percent Effect amounted to 4.91%.

On to `CCN1CCC(CC(=O)NCc2nc(C)cc(C)n2)CC1`, for which the Percent Effect came out at 9.34%.

With `Cc1cnn(C2CCCN(C(=O)c3cc[nH]n3)C2)c1` (stereo not given), the Percent Effect is -0.778%.

Consider `CCc1cccc(OCCCN(C)C(=O)CN2CCNC2=O)c1`, for which the Percent Effect is 5.57%.

Turning to `COCC(C)(O)CNC(=O)c1cc(-c2ccc(F)cc2)nn1C` (stereo not given), the Percent Effect stood at 2.75%.

Regarding `COc1ccc(C)cc1CN(CC(N)=O)C(C)C`, the Percent Effect is 0.855%.

With `COc1cccc(S(=O)(=O)N2CCCCC2CCN2CCCC2=O)c1` (stereo not given), the Percent Effect came out at 5.93%.

On to `CC(=O)c1cccc(OC(C)C(=O)Nc2cnn(CCN(C)C)c2)c1` (stereo not given), for which the Percent Effect is -0.8%.

Consider `COc1cccc(S(=O)(=O)N2CCOC(C)(C(N)=O)C2)c1` (stereo not given), for which the Percent Effect amounted to 22.4%.

On to `CNc1nc(C(=O)N2CCCn3nc(C(=O)N4CCCC4)cc3C2)cs1`, for which the Percent Effect is 10.6%.

Turning to `Cn1c(N)nnc1SCc1c(F)cccc1Br`, the Percent Effect was 4.93%.

Regarding `Cc1cccn2cc(CN3CCC(N4CCN(C)C4=O)CC3)nc12`, the Percent Effect is 0.324%.

Regarding `NC(=O)C1CCN(c2ncccc2C(=O)N2CCc3ccccc32)C1` (stereo not given), the Percent Effect is 2.58%.

For the molecule `CCC(NC(=O)C(C)C)c1ccccc1C` (stereo not given), the Percent Effect is 8.49%.

As for `COc1cc(N2CCN(Cc3ccc(C)o3)C(CCO)C2)nc(N)n1` (stereo not given), the Percent Effect was found to be 0.197%.

`Cn1nccc1CN1CCOC(c2cccc(Nc3ccccn3)n2)C1` (stereo not given): the Percent Effect came out at 5.54%.

For `Cc1nc2n(n1)CC(Nc1nc(C(F)(F)F)nc3ccccc13)CC2` (stereo not given), the Percent Effect is 1.51%.
